# Assay results taken from PubChem BioAssay.
# A number with no mark means an inactive call.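 Rule for the calls: active = viability increase at or above a cutoff of the median across tested compounds plus 3 SD (cut at about 8.5% in these data, passing the limit was not always enough); inconclusive = some gains above the cutoff, reason not given; inactive = the rest.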
# Test: doxorubicin toxicity protection in MRP-1 cells – H69AR cells, CellTiter-Glo, duplicate, MRP-1 activator project, pilot screen (AID 807);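 note: compound pretreatment 18-22 h then 72 h combined with doxorubicin; 0% = doxorubicin alone and 100% = vehicle without doxorubicin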
# Conditions: H69AR viability with doxorubicin, CellTiter-Glo luminescence; at 10 µM; hits give high values
row,SMILES,viability increase [%]
1,CCOC(=O)Cn1c(=O)oc2cc(S(=O)(=O)NCc3ccccn3)ccc21,-1.25
2,CCOC(=O)C1C(C)N=C2SCC(=O)N2C1c1cccc(Br)c1 (stereo not given),-0.84
3,CN1CCN(c2cc3c(c4c2[nH]c2ccccc24)C(=O)CC(C)(C)C3)CC1,-8.46
4,Cc1cc(/C=N/n2cnnc2)c(C)n1-c1ccc(C(=O)O)cc1,1.76
5,O=C(CSc1cn(Cc2ccccc2)c2ccccc12)Nc1nccs1,1.89
6,CCOC(=O)CN1Cc2cccc(C(=O)O)c2C1=O,-0.75
7,CCOC(=O)C1CCCN(C(=O)c2ccc(CNc3c(N4CCC(C)CC4)c(=O)c3=O)cc2)C1 (stereo not given),0.29
8,O=C1C(Cl)=C(N2CCCCCC2)C(=O)N1c1ccccc1,-0.88
9,O=C(Nc1c(C(=O)O)oc2ccc(Br)cc12)c1ccccc1,-3.96
10,CC1(C)CC(=O)C2(CC3=C(CC(C)(C)CC3=O)O2)C(=O)C1,0.2
11,CCCn1nc(NC(=O)CC(C)C)c2cc3ccccc3nc21,-5.27
12,Cc1ccc(C2=[N+]([O-])C3(CCCCC/C3=N\O)N(O)C2(C)C)o1 (stereo not given),-1.16
13,COc1ccc(-c2nc(CS(=O)CC(=O)NCC3CCCO3)c(C)o2)cc1 (stereo not given),-2.38
14,CN(C(=O)c1ccc2c(c1)OCO2)C1(C(=O)NC2CCCCC2)CCCCC1,-1.06
15,CCn1c(=O)cc(OCC(=O)N2CCc3ccccc32)c2ccccc21,-3.92
16,Cn1c(=O)[nH]c(=O)c2[nH]c(CN3CCN(Cc4ccccc4)CC3)nc21,-0.77
17,CCCCOC(=O)Cc1c(O)c2ccccc2[nH]c1=O,-1.82
18,CCOc1ccc(S(=O)(=O)Nc2ccccc2C(=O)NCC2CCCO2)cc1 (stereo not given),-0.84
19,O=C1C(Cl)=C(NCC2CCCO2)C(=O)N1C1CCCCC1 (stereo not given),-3.97
20,CC1=C(C(=O)N2CCOCC2)C(c2cccs2)NC(=O)N1 (stereo not given),-0.8

row,SMILES,viability increase [%]
1,CCC1CCCCN1C(=O)CSc1nnc(-c2ccc(Cl)cc2)o1 (stereo not given),0.28
2,COC(=O)CN1C(=O)C(O)(CC(=O)c2cccc(Br)c2)c2ccccc21 (stereo not given),-4.39
3,O=P(O)(CCc1ccccn1)CN1CCOCC1,1.31
4,O=C(NCc1cccnc1)NC1(C(F)(F)F)Oc2ccc(Cl)cc2O1 (stereo not given),-6.19
5,CN(C)C(C(=O)NC1CCCCC1)c1ccc(Cl)cc1 (stereo not given),-3.08
6,COc1ccc(C)cc1NC(=O)C1CCCN(S(=O)(=O)c2c(C)noc2/C=C/N(C)C)C1 (stereo not given),-0.74
7,COc1ccc(S(=O)(=O)Nc2ccc3c(c2)OCO3)cc1C(=O)O,-1.95
8,O=C(Nc1nnc(C2CC2)s1)c1cc(-c2ccccc2)nn1-c1ccccc1,-0.61
9,O=C(Oc1cccnc1)c1cccc(Cl)c1,-0.55
10,COc1ccc(N2CCN(C(=O)c3ccc4nc(N5CCCCC5)sc4c3)CC2)cc1,0.49
11,O=C(Cn1cc2c(n1)CCCC2)Nc1ccccc1Br,-2.82
12,CCCN(CC1CC1)S(=O)(=O)c1ccc(S(N)(=O)=O)cc1,-1.41
13,Fc1ccccc1N1CCN(C2CCN(Cc3c[nH]c4ccccc34)CC2)CC1,-6.63
14,COc1ccccc1NC(=O)C1=C(C)Nc2nc(-c3cccs3)nn2C1c1cccnc1 (stereo not given),-5.67
15,COc1ccccc1NC1C=CS(=O)(=O)C1 (stereo not given),-2.42
16,COc1ccc(C2(C(=O)NCCCN(C)C)CCOCC2)cc1,-0.22
17,COc1ccccc1C1NC(=O)NC(C)=C1C(=O)Nc1cccc(C)c1C (stereo not given),-1.32
18,CCCCSCc1[nH]c(=O)[nH]c1C(=O)CCCCC(=O)OCC,-3.65
19,Cn1cc(S(=O)(=O)N2CCN(Cc3ccccc3)CC2)c(=O)n(C)c1=O,-0.5
20,CCOc1ccc(S(=O)(=O)n2ccnc2)c2ccccc12,-1.1
